Laboratory results: PMC4336329 (PLoS ONE, 2015)
The campaign covered roughly 310,000 compounds. About 14,000 (4.5%) showed an effect of 50% or more. Effects have a minus sign here. What follows is part of a selection rich in strong results, with near analogues and random picks from the rest.

Molecular target: human ether-à-go-go-related gene (hERG) potassium channel (human, UniProt Q12809)
Experiment: primary screen, population patch clamp on CHO cells stably expressing hERG; higher = less effect of the substance
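Also: peak tail current of the secondary pulse compared with the same well before compound.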

human ether-à-go-go-related gene (hERG) potassium channel, sequence (Q12809 whole entry, looked up): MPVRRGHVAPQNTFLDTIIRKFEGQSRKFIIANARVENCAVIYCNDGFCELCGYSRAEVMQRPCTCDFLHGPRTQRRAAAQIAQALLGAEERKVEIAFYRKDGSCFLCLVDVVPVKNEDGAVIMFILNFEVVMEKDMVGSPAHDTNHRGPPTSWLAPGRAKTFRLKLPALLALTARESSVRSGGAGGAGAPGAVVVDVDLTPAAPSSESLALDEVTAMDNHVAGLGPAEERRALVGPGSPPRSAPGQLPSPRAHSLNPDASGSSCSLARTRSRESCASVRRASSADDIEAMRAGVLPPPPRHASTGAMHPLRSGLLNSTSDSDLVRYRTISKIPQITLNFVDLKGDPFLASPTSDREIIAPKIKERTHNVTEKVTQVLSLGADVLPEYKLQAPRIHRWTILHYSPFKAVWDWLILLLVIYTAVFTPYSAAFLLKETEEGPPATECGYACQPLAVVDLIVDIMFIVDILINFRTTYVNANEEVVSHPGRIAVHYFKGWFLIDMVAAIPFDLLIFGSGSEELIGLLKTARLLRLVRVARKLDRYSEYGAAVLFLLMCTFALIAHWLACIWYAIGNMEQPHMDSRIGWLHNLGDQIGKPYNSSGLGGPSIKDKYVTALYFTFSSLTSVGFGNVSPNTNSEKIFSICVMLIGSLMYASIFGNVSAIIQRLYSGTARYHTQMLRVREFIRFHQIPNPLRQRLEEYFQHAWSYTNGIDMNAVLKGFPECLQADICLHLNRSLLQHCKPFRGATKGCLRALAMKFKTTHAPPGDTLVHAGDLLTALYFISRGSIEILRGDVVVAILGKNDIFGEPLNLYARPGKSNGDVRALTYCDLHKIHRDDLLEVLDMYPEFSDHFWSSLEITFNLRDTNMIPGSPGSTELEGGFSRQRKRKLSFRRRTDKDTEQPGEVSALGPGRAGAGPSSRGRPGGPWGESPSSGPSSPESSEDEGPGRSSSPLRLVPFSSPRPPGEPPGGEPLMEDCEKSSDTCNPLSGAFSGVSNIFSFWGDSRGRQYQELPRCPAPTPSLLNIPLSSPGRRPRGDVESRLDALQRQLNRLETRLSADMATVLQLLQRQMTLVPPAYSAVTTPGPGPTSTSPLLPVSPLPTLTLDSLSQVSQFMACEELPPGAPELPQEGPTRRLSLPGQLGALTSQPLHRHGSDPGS

Structure (SMILES)	hERG current change (%, negative = inhibition) at 10uM
COc1ccc(/C=C(\NC(=O)/C=C/c2ccco2)C(=O)NCCc2nc3ccccc3[nH]2)cc1	-56.6%
Cc1ccccc1S(=O)(=O)Nc1nc2ccccc2nc1N1CCOCC1	7.22%
Cc1ccc(Cc2nnc(SCC(=O)Nc3c(C)cccc3C)[nH]c2=O)cc1	-9.17%
CN(C)CC/C=C1/c2ccccc2Sc2ccc(Cl)cc21.Cl	-56.8%
COc1ccc(/C=N/NC(=O)c2ccc(N(C)S(=O)(=O)c3ccccc3)cc2)c(OC)c1	6.66%
Cc1ccccc1CN1CCN(CCCc2ccccc2)C(CCO)C1 (stereo not shown)	-70%
O=c1cc(CN2CCN(S(=O)(=O)c3ccccc3[N+](=O)[O-])CC2)nc2sccn12	-53.7%
COc1ccc2c(c1)C(c1ccccc1)=NNC(c1ccco1)=N2	-15.7%
CN1CCc2nc(SCc3ccccc3Br)c(C#N)cc2C1	-28.2%
CCN(CC(=O)Nc1ccccc1OC)CC(=O)Nc1ccccc1C(F)(F)F	-5.29%
CCOC(=O)[C@@H]1[C@H]2COc3ccc(Br)cc3[C@@H]2N2C(=O)N(c3ccc(C)cc3)C(=O)[C@]12C	5.6%
C=CCNC(=O)c1ccc2nc(-c3ccccc3)c(-c3ccccc3)nc2c1	-15.4%
COc1ccccc1C1OC(c2cccc([N+](=O)[O-])c2)=NN1C(C)=O (stereo not shown)	-62%
Clc1cccc(NCc2nnc(SCc3ccccc3)o2)c1	3.21%
Cc1ccccc1C(=O)N1CC(=O)Nc2ccc(F)cc2C1c1ccc(F)cc1 (stereo not shown)	-16.1%
COc1ccc(CCNCc2ccccc2F)cc1.O=C(O)C(=O)O	-22.8%
COc1ccccc1CNC(=O)C1CC2Cn3c(nc4cc(C)c(C)cc43)C2N1C (stereo not shown)	-27%
CCn1c(CSc2nc3ccccc3s2)nnc1SCC(=O)c1ccc(Cl)cc1	6.76%
Cn1nc([N+](=O)[O-])nc1Sc1cccc2cccnc12	13.9%
Cc1ccc(S(=O)(=O)N2CCN(C(=O)COC(=O)CSc3cc(C)ccc3C)CC2)c(C)c1	-6.13%
CCOC(=O)CN1CCC(c2ccccc2)CC1	-2.19%
COc1cccc(C(=O)C2CCCN(C3CCOCC3)C2)c1 (stereo not shown)	-50.4%
O=C(CCCn1c(=O)[nH]c2ccsc2c1=O)NCc1cccs1	4.11%
CNCCC(Oc1ccccc1OC)c1ccccc1.Cl (stereo not shown)	-53.5%
O=C(NCCOc1ccc(Cl)cc1)C1CC(=O)N(c2ccc3c(c2)OCCO3)C1 (stereo not shown)	-27.9%
Cc1cc(C)nc(SCCc2ccncc2)n1.Cl	9.82%
CC(=O)c1ccc(OCC(=O)N(C)CC(=O)Nc2ccc(N3CCOCC3)cc2)cc1	9.61%
O=C(Cc1ccccc1)N/N=C/c1cccnc1	20.3%

Structure (SMILES)	hERG current change (%, negative = inhibition) at 10uM
Clc1ccc2c(c1)C(N1CCNCC1)Cc1ccccc1S2.O=C(O)/C=C\C(=O)O (stereo not shown)	-54.3%
O=C(COC(=O)C1=COCCO1)Nc1cccc(S(=O)(=O)N2CCOCC2)c1	10.8%
COC(=O)/C(C#N)=C\c1c(OC)[nH]c2ccccc12	14%
CCOC(=O)N1N=C(c2ccccc2)CC1(O)C(C)(F)F (stereo not shown)	12.1%
COc1ccc(S(=O)(=O)NC(C)C(=O)NCc2ccccn2)cc1Cl (stereo not shown)	7.6%
N/C(Cc1ccc([N+](=O)[O-])cc1)=N\OC(=O)c1ccco1	-26.8%
CCCN(CC(=O)Nc1ccccc1C)C(=O)c1ccc(N2CCOCC2)c([N+](=O)[O-])c1	-70.3%
CCOC(=O)C1CCCN(C2=NC(=O)/C(=C/c3ccc(OC)cc3OC)S2)C1 (stereo not shown)	-52.6%
COC(=O)c1ccc(C(=O)NC2CC(C)(C)Cc3c2cnn3-c2ccc(F)cc2)nc1 (stereo not shown)	-23.4%
COCCC(=O)N1CCC(Oc2ccc(C(=O)NCCSC)cc2)CC1	13.6%
Cc1cc(NC(=O)c2cccnc2)ccc1NC(=O)c1cc2ccccc2o1	11.1%
O=C(CN1CCN(S(=O)(=O)c2ccccc2)CC1)Nc1ccc(Cl)cn1	-29.5%
COc1ccc(NC(=O)Cc2ccccc2)cc1	4.36%
COC(=O)c1ccc(/C=C/C(=O)OCC(=O)Nc2ncc(Cl)cc2Cl)cc1	-19.9%
COc1ccc(C(=O)C2CCCN(Cc3ccc(C#CCCO)cc3)C2)cc1F (stereo not shown)	-45.3%
O=C(NC(=S)Nc1ccccc1C(=O)O)c1ccc(-c2ccc(Br)cc2)o1	28.3%
CCC(C)(C)NC(=O)c1cc(S(=O)(=O)N2CCCCC2)ccc1N1CCOCC1	-13.4%
CN1CCN(c2nc(-c3ccccc3)cc(C(F)(F)F)n2)CC1	-19.1%
O=C(CN1CCOCC1)N/N=C/c1ccc(-c2ccc(C(=O)O)cc2)o1	-12%
O=C(CSc1nnc(CNC(=O)c2ccccc2F)o1)NC1CCCC1	10.7%
CCOC(=O)C1(Cc2cccc(OC)c2)CCN(Cc2cnc(SC)nc2)CC1	-27%
COc1ccccc1C(=O)Nn1c(-c2cccs2)nc2ccccc2c1=O	-2.66%
COC(=O)c1ccc(N2CCN(C)CC2)c(NC(=O)c2ccc(Br)o2)c1	-55.8%
COc1ccc(NC(=O)C2CCCN2S(=O)(=O)c2ccc3c(c2)CCC(=O)N3)cc1Cl (stereo not shown)	-27.8%
CCOC(=O)c1cnc(SCc2nc(N)nc(Nc3ccccc3OC)n2)nc1N	-2.39%
COc1ccccc1N1CCN(C(=O)CCCn2c(=O)[nH]c3ccsc3c2=O)CC1	4.33%
COc1ccc(Nc2nccc(-c3ccc(C#N)cc3)n2)cc1	1.36%
